Only some compounds are listed: those with a hit (about 31% of all), similar ones and a draw of the others.
CYP2C9 act = CYP2C9 (human) activation; 96,000 compounds, 1.4% hits; activation factor at 5 µM; P11712; AID 1024; recombinant CYP2C9, luciferin-H conversion, luminescence; hits give high values; factor 1 = untreated enzyme, 0 = blocked;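 active = activation factor of 2 or more for CYP2C9 at a 5 µM dose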
CYP2C9 inh = inhibitors of human CYP2C9; AID 777; CYP2C9 Supersomes, luciferin-H conversion, luminescence; inhibition, % at 5 µM; 96,000 compounds, 20% hits;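 active = blocking of liver enzyme CYP2C9 beyond about 50% at 5 µM, limit read from the data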
PLAP act = activators of human placental alkaline phosphatase; activation fold at 20 µM; P05187; purified PLAP enzyme, luminescent substrate read-out; hits give high values; 96,000 compounds, 1.2% hits; in the data active = activation fold above about 2
CYP2C19 act = activators of human cytochrome P450 2C19; recombinant CYP2C19, luciferin-H EGE luminescence; hits give high values; 0 = fully inhibited enzyme, 1 = untreated enzyme; activation factor at 5 µM; 96,000 tested, under 10 active; P33261; AID 1025;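 active = activation factor of at least 2 at 5 µM in the primary screen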
CYP2C19 inh = inhibitors of human CYP2C19; P33261; CYP2C19 Supersomes, luciferin-H EGE luminescence, 30 min; inhibition, % at 5 µM; 96,000 compounds, 21% hits; AID 778;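 active = CYP2C19 inhibition above a set limit at 5 µM in the primary screen, cut at about 50% in these data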
Large screens that a line does not name were inactive.

COc1ccc(C)cc1NC(=O)c1nnn(Cc2cc(C)ccc2C)c1N	CYP2C9 act 2.4
COc1ccc(C(c2nnnn2C2CCCCC2)N2CCN(c3ccccc3)CC2)cc1 (stereo not drawn)	CYP2C9 inh 74.8, CYP2C19 inh 72.4
COc1ccc(C2OC(=O)CC2C(=O)N2CCN(c3cc(Cl)ccc3C)CC2)cc1OC (stereo not drawn)	CYP2C9 inh 85, CYP2C19 inh 73
Cc1cccc(-n2c(C)cc(/C=N/NC(=O)c3ccc(CN4CCOCC4)cc3)c2C)c1	CYP2C9 inh 77
CC1(C)CC(=O)C2=C(C1)NC(=O)CC2c1cc2c(cc1Br)OCO2 (stereo not drawn)	none
COc1ccc2[nH]c(=O)c(CN(Cc3nnnn3Cc3ccco3)C3CCCCC3)cc2c1	CYP2C9 inh 75, CYP2C19 inh 89
COc1cccc(C2c3c(oc4cc(C)c(C)cc4c3=O)C(=O)N2CCCN(C)C)c1 (stereo not drawn)	none
CCn1c(=O)n(CC(=O)N(C)Cc2ccccc2)c(=O)c2ccccc21	CYP2C19 inh 65
Cc1cc(S(=O)(=O)N2CCN(c3ccccc3C)CC2)ccc1F	CYP2C9 inh 95, CYP2C19 inh 97
COc1ccc(CCNC(=O)C2CCCN2C(=O)Nc2cccc(C(C)=O)c2)cc1OC (stereo not drawn)	none
Cc1ccc2nc(NC3=NCN(C4CCCCC4)CN3)nc(C)c2c1	none
O=C(Cn1ccsc1=NC(=O)c1ccco1)c1ccccc1	none
COc1ccccc1C1(CC(=O)N2CCOCC2)CCOC(C(C)C)C1 (stereo not drawn)	none
COc1ccc(S(=O)(=O)NC2CCCCC2)c(C)c1C	CYP2C19 inh 96
Cc1cnn(Cc2ccccc2)c1N	none
Cc1cc(C(=O)N2CCN(c3ccccc3)CC2)no1	none
COc1ccccc1Nc1nc(N)nc(CSc2nnc(C)s2)n1	none
Cn1c(C(=O)N2CCCC(C(=O)NCc3cccs3)C2)cc2sccc21 (stereo not drawn)	none
CCOC(=O)c1cc2sccc2n1CC(=O)OC	none
O=C(O)CCCCC1SCC2NC(=O)NC21 (stereo not drawn)	none
Cc1nc(-c2ccc(O)c(O)c2)cs1	none
CCN(CC)c1ccc(C(=S)N2CCN(c3ccccc3)CC2)cc1	none
c1ccc(OCCCc2nc(-c3ccncc3)no2)cc1	CYP2C9 inh 90, CYP2C19 inh 98
O=c1c(Cl)c(N2CCN(S(=O)(=O)c3ccc(F)cc3)CC2)cnn1-c1cccc(Cl)c1	none
Cc1ccc(S(=O)(=O)N2CCN(S(=O)(=O)c3ccccc3)C2)cc1	CYP2C9 inh 57, CYP2C19 inh 56
COc1ccc(OCC(=O)Nc2cccc(C(C)=O)c2)cc1	CYP2C9 inh 51, CYP2C19 inh 67
CCOc1ccc(C(=O)Nc2nncs2)cc1OCC	none
O=C(C1CCCN1S(=O)(=O)c1ccc(Cl)c(Cl)c1)N1CCCCC1 (stereo not drawn)	CYP2C9 act 2.6
Cn1c(=O)c2c(ncn2CC(=O)Nc2cc(Cl)c(Cl)cc2Cl)n(C)c1=O	none
Cc1ccc2c(c1)cc(CN(Cc1ccc3c(c1)OCO3)C(=O)c1cnccn1)c1nnnn12	none
Cc1ccc(S(=O)(=O)NC(C(=O)OCC(=O)NC(=O)c2cccn2C)C(C)C)cc1 (stereo not drawn)	CYP2C19 inh 59
CCN1CCc2c(C#N)c(N3CCCCC3)nc(N3CCOCC3)c2C1	CYP2C9 inh 68
CCn1c(C)c(C)c2cc(C(=O)Nc3cccc(Cl)c3)ccc21	CYP2C9 act 2.4
Cc1cc(OCCOc2cccc3cccnc23)cc(C)c1Cl	CYP2C9 act 2.2
CC(C)(C)NC(=O)C(c1ccccc1)N(C(=O)C1CSC(=O)C1)c1ccccc1 (stereo not drawn)	none
COc1cc(CN2CCN(S(=O)(=O)c3ccc(F)cc3)CC2)cc(OC)c1OC	CYP2C19 inh 84.2
CCOC(=O)N1CCN(C(=O)CCCn2nc(C)c3sc4ccccc4c3c2=O)CC1	CYP2C9 act 2.4
O=C(CCn1c(=O)oc2ccccc21)N1CCN(C(c2ccccc2)c2ccccc2)CC1	CYP2C9 inh 66.2
CCOc1ccc(-c2[nH]nc3c2C(c2ccc(O)cc2)C(C#N)=C(N)O3)cc1 (stereo not drawn)	none
CC1=C(C(=O)OC(C)C)C(C2CC=CCC2)NC(=O)N1 (stereo not drawn)	CYP2C19 inh 65
Cn1nc(-c2ccc(OCC(=O)NCC3CCCO3)cc2)c2ccccc2c1=O (stereo not drawn)	CYP2C9 inh 54

Screening data as filed in PubChem BioAssay.
